# Screening data (PubChem)
# ALOX12 inh: Primary qHTS assay for inhibitors of human arachidonate 12S-lipoxygenase (ALOX12): Round 2. Potency, µM (top dose mostly 108 µM), actives largely listed as inhibitors. 580,000 tested, 1.1% active. purified 12hLO, xylenol orange hydroperoxide absorbance. AID 1671190, 2021. Polyunsaturated fatty acid lipoxygenase ALOX12 (Homo sapiens), P18054
# Target sequence (P18054 whole entry, looked up): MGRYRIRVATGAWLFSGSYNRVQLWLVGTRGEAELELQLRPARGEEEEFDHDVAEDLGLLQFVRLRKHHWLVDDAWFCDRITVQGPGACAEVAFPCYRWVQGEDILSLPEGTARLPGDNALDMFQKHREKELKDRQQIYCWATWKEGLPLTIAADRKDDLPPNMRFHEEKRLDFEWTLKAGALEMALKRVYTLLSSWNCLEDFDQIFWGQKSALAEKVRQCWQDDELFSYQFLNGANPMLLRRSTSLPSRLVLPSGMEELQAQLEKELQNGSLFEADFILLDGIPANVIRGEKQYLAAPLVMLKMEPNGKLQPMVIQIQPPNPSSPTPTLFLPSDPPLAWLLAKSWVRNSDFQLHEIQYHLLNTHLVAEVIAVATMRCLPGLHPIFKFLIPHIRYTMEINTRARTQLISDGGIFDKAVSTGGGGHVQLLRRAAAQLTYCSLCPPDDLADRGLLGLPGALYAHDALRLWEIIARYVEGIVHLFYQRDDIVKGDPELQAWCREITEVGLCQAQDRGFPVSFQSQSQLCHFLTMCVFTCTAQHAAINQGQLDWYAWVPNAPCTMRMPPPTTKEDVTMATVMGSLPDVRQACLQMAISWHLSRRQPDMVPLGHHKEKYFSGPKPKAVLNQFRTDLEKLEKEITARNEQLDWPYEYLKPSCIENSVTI
#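 Purified human 12hLO at 150 nM in 25 mM Hepes, 0.01% Triton X-100, pH 7.0, preincubated 15 min at room temperature with compound. Reaction started with 40 uM arachidonic acid, 30 min at room temperature. Hydroperoxide measured by Fe-xylenol orange, 573/405 nm absorbance ratio.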
# GRP78 ERSR act: qHTS for Inducers of the Endoplasmic Reticulum Stress Response (ERSR) in Human Glioma: qHTS. Potency, µM, usual class: activators. 420,000 tested, 0.02% active. AID 602332, 2012. U87-MG GRP78 promoter luciferase reporter, 16 h; note: series mostly up to about 76 µM; nearly all actives have a fitted effect of over 35% in size
#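 Stably transfected U87-MG glioma cells carrying a GRP78-based luciferase sensor; 16 h compound incubation. Luminescence end-point read 10 min after Bright-Glo addition at room temperature.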
# Anesthetic bind: qHTS Assay for Identification of Novel General Anesthetics | Ferritin light chain (Equus caballus), P02791 | apoferritin/1-aminoanthracene competitive binding, fluorescence | Potency, µM (titrated, usually from 77.5 µM), actives largely listed as inhibitors | 350,000 tested, 0.074% active | AID 485281, 2010; note: nearly all actives have a fitted effect of over 20% in size
#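 10 uM apoferritin + 50% sat. 1-AMA, PBS; cpd 10 min RT; Ex380/Em535 endpoint; normalized to free probe vs complex; 4-param Hill fit; propofol titration as pos. ctrl.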
# rTrxR1 inhibitor: qHTS Assay for Inhibitors of Mammalian Selenoprotein Thioredoxin Reductase 1 (TrxR1): qHTS; Thioredoxin reductase 1, cytoplasmic (Rattus norvegicus), O89049; recombinant rTrxR1, NADPH fluorescence consumption, selenite substrate; Potency, µM (titrated, usually from 114 µM), hits mostly inhibitors; 390,000 tested, 1% active; note: nearly all actives have a fitted effect of over 65% in size
#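 Rat TrxR1 (90 nM in the dispensed reagent) was pre-reduced with 400 uM NADPH for 5 min at room temperature, then incubated with compound for 15 min. After 400 uM selenite was added, NADPH fluorescence (Ex 340/Em 450 nm) was followed for 8 min.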
# mIDH1 inhibitor: qHTS for Inhibitors of mutant isocitrate dehydrogenase 1 (IDH1): qHTS; Isocitrate dehydrogenase [NADP] cytoplasmic (Homo sapiens), O75874; IDH1-R132H enzyme, NADPH consumption, diaphorase/resazurin fluorescence; Potency, µM (doses to about 76.6 µM), actives largely listed as inhibitors; 390,000 tested, 0.093% active; note: nearly all actives have a fitted effect of over 65% in size
#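 IDH1-R132H (0.5 ug/mL) preincubated 30 min with compound, then NADPH (0.016 mM) and alpha-KG (2 mM) added; 80 min at RT, pH 7.5. Remaining NADPH coupled via diaphorase/resazurin to fluorescence (540/590 nm); concentration-response curves normalized to no-enzyme control.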
# TrxR1 substrate: qHTS Assay for Substrates of Mammalian Selenoprotein Thioredoxin Reductase 1 (TrxR1): qHTS; Potency, µM (highest dose often 114 µM); Thioredoxin reductase 1, cytoplasmic (Rattus norvegicus), O89049; purified TrxR1 substrate turnover, NADPH consumption readout; 390,000 tested, 0.01% active; note: nearly all actives have a fitted effect of over 50% in size
#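 Rat TrxR1, dispensed at 90 nM, was prereduced with 400 uM NADPH (final) for 5 min at ~22 deg C, then incubated with compound 15 min before 400 uM selenite. A first-read NADPH fluorescence drop versus no-compound background flagged substrates.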
# Numbers stand for hits; 0 = inactive; ? = inconclusive; - = no result given; [ ] = another dose, or the depositor's remark. In the library only some 1.7% were active in any assay of this set; here they are far more common. Calls come from the whole dose curve; as a rule, active = well fitted curve in the direction sought with a large enough effect; inconclusive = small, poorly fitted or top-dose-only effect, or another doubt; inactive = no such curve, though single readings can be large; an effect the other way counts as inactive or inconclusive.
SMILES,ALOX12 inh,GRP78 ERSR act,Anesthetic bind,rTrxR1 inhibitor,mIDH1 inhibitor,TrxR1 substrate
O=C(O)/C=C/C(=O)Nc1ccccc1SC(F)(F)F,?,0,0,35µM,0,0
S=c1sc2c(s1)SCCCCS2,0,-,-,-,-,-
CNC(=O)c1cc[nH]c1C1CCCN(C(=O)NCCOC)C1 (centres undefined),0,-,-,-,-,-
O=C(Nc1nccs1)c1cc(-c2ccccc2)nc2ccccc12,0,0,0,0,0,0
Cc1ccc(CC(=O)Nc2ccc(N(C)C)cc2)cc1,20µM,-,-,-,-,-
Cc1ccc(-n2ncc3c(NCCC4=CCCCC4)ncnc32)cc1,13µM,0,0,0,0,0
COc1cccc(C(=O)NC(=S)Nc2ccc(N(C)C)cc2)c1,44.7µM,0,0,20µM,0,0
COc1cccc(C2C(C(=O)c3cc4ccccc4o3)=C(O)C(=O)N2c2cc(C)on2)c1OC (centres undefined),?,?,0,?,0,0
CCOc1ccccc1NC(=O)/C=C/C(N)=O,0,0,0,25µM,0,0
CN(Cc1ccc2ccccc2c1)C(=O)CN(C)c1ncnc2nc[nH]c12,0,-,-,-,-,-
COc1ccc(Br)cc1CN1CCN(Cc2c[nH]c3ccccc23)CC1,?,0,0,0,0,0
O=C(O)c1ccc(Cl)c(NC(=S)NC(=O)c2cccc(COc3ccccc3)c2)c1,0,0,0,0,0,0
Cc1ccc(N2C(=O)C3C4C=CC(CNC(=S)N5CCN(c6ccccc6)CC5)(O4)C3C2=O)cc1 (centres undefined),0,0,0,20µM,0,0
N#Cc1c(NC(=O)CSc2nnc(-c3ccco3)n2-c2ccccc2)sc2c1CCC2,0,0,?,0,0,0
COC(=O)CS(=O)(=O)c1nnc([C@H](Cc2ccccc2)NC(=O)OC(C)(C)C)o1,0,0,0,1.3µM,0,0
CCC1Oc2ccc(NC(=O)COc3ccccc3)cc2CN(Cc2cc(F)cc(F)c2)C1=O (centres undefined),0,-,-,-,-,-
CC(C)CCNC(=O)c1cc2c(=O)n3ccccc3nc2s1,0,0,0,45µM,0,0
Cc1oc(-c2ccccc2)nc1CC(=O)N(C)CC(=O)Nc1ccc(Cl)cc1,0,-,-,-,-,-
O=C1NC(=S)S/C1=C\c1cc(Cl)ccc1Cl,7.94µM,0,-,0,0,0
Cc1cc(C(=O)Nc2ccc(S(=O)(=O)Nc3onc(C)c3C)cc2)c(C)o1,0,0,0,?,0,0
O=[N+]([O-])c1c(Nc2cccc(O)c2)cc(Cl)c2nonc12,?,0,?,0.891µM,0,0
N#C/C(=C\c1cc(Cl)cc(Cl)c1O)C(=O)NC1CCCCC1,7.08µM,0,0,79.4µM,0,0
Cc1nn(-c2ccccc2)cc1C(c1c(N)[nH]c(=S)[nH]c1=O)c1c(N)[nH]c(=S)[nH]c1=O,6.3µM,0,0,0,0,0
COc1cccc(N(C(=O)CCl)C(C(=O)NCCc2ccccc2)c2cccs2)c1 (centres undefined),0,0,0,14µM,0,0
Cc1nc2c(cnn2C(C)C)cc1C(=O)Nc1nc(-c2ccc(Cl)cc2)cs1,0,-,-,-,-,-
SMILES,ALOX12 inh,GRP78 ERSR act,Anesthetic bind,rTrxR1 inhibitor,mIDH1 inhibitor,TrxR1 substrate
Cc1cccc(NC(=O)c2cc(N3CCOCC3)nc3ccccc23)c1,0,0,0,0,0,0
COc1ccc(C2CC(c3ccccc3)Oc3cc(C)cc(C)c32)cc1 (centres undefined),-,0,0,0,-,0
CCCSc1nc(NCc2ccco2)c2c3c(sc2n1)COC(C)(C)C3,0,0,?,44.7µM,0,0
COc1ccc(C(O)(CCN2CCCCC2)C2CCCCC2)cc1 (centres undefined),0,0,0,2.8µM,0,0
N#Cc1ccccc1NC(=S)NC(=O)c1cccnc1,?,0,0,3.55µM,0,0
O=C(Cc1ccc(Cl)cc1)NCCc1c[nH]c2ccccc12,?,0,-,0,0,0
O=CNc1ccc(OC(=O)c2cncc(Br)c2)cc1,0,0,0,0,0,0
COc1ccccc1NC(=S)NC1CCC(CC2CCC(NC(=S)Nc3ccccc3OC)CC2)CC1 (centres undefined),31.6µM,0,0,0,0,0
Cc1ccccc1C(=O)Nc1ccc2nc(N3CCN(C4CCCCC4)CC3)cc(C(=O)O)c2c1,6.3µM,-,-,-,-,-
O=C(c1ccoc1)N1CCCC(CN2CCOCC2)CC1 (centres undefined),0,-,-,-,-,-
O=C(CCl)N1c2ccccc2OCC1c1ccccc1 (centres undefined),0,0,0,2.2µM,0,0
COc1ccccc1CNc1ccnc(-c2ccc(N(C)C)cc2)n1,25µM,0,-,-,-,-
FC1(F)CN[C@H](c2nc(-c3ccncc3)no2)C1,0,-,-,-,-,-
CCOC(=O)c1ccc(N2C(=O)c3n[nH]c(-c4cccs4)c3C2c2ccc(CC)cc2)cc1 (centres undefined),?,?,0,0,0,0
O=C(NC(C1CC1)C1CC1)C1CCCCC1,0,-,-,-,-,-
COc1ccc(C(=O)OC2CCCCC2=O)cc1OC (centres undefined),0,-,-,-,-,-
N#CCCn1cc(-c2csc(NC3CCCC3)n2)c2ccccc21,6.31µM,-,-,-,-,-
O=C(NC(NC(=O)c1ccccc1F)c1ccc(Cl)c(Cl)c1)c1ccccc1F,0,-,-,-,-,-
COc1ccccc1CCNC(C)CCc1ccc(O)cc1 (centres undefined),0,0,0,0,0,0
CCOC(=O)c1nc(S(C)(=O)=O)ncc1Cl,0,0,0,17.8µM,0,0
CCCC(NC(=S)NCC1CCCO1)C12CC3CC(CC(C3)C1)C2 (centres undefined),40µM,0,0,0,0,0
Cc1ccc(C(=O)NCc2nc(-c3ccccc3)oc2C)cc1,0,-,-,-,-,-
Cc1cc(C)cc(-n2c(C)cc(C(=S)N3CCOCC3)c2C)c1,0,0,0,0,0,0
CCCCCC(O)(CCN1CCCCC1)c1ccc(OCC)cc1 (centres undefined),?,0,0,8.9µM,0,0
CCOc1cc(/C=C2\C(=O)N(Cc3ccc(C)cc3)C(C)=C2C(=O)OC)ccc1O,0,?,?,28µM,0,0
SMILES,ALOX12 inh,GRP78 ERSR act,Anesthetic bind,rTrxR1 inhibitor,mIDH1 inhibitor,TrxR1 substrate
O=[N+]([O-])c1cc(S(=O)(=O)C(F)(F)F)ccc1Sc1nc2ccccc2s1,0,0,0,1.6µM,0,0
CCn1cc(-c2cc(C(=O)O)c3ccccc3n2)cn1,0,0,0,0,0,0
COC(=O)CSc1[nH]c2ccc(Br)cc2c1[N+](=O)[O-],0,0,0,11µM,0,0
CCOC(=O)C(=NC1CCS(=O)(=O)C1)NNc1ccc(Br)cc1 (centres undefined),15.8µM,0,0,0,0,0
Cc1ccc(Cn2ncc3c2NC(=O)CC32C(=O)Nc3c(Cl)cccc32)cc1 (centres undefined),0,-,-,-,-,-
CC1(C)CC(N2CCCC2)=CC(=[N+]2CCCCC2)C1,40µM,0,0,0,0,0
Cn1c(/C(C#N)=C/c2ccccc2Br)nc2ccccc21,0,-,0,0,-,0
